Measurements: PubChem BioAssay AID1259313 (Sanford-Burnham Center for Chemical Genomics, 2017)
Screen size: about 340,000 compounds; about 8,500 (2.5%) were called active. Shown is part of a subset that was picked to be rich in actives. A number with no mark means an inactive call.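 Rule for the calls: active = melting temperature shift of at least 10% of the positive control shift, at one fixed dose; inactive = the rest.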

What follows are compounds tested on Glutamate receptor ionotropic, NMDA 3A (GRIN3A) ligand-binding domain (assay: NR3A LBD thermal stabilization by compounds – biophysical, differential scanning fluorimetry, uHTS, primary screen (AID 1259313)). Conditions: at 25 µM, active compounds read high, 0% = protein alone, 100% = glycine-bound protein.

Row | SMILES | Tm shift relative to glycine control
1 | O=C(/C=C/c1ccccc1Cl)Nc1ccc(S(=O)(=O)Nc2ncccn2)cc1 | 3.4%
2 | Cc1ccoc1C(=O)Nc1cccc(Oc2ccccc2)c1 | -3.01%
3 | O=C1CC(Cc2ccccc2)C(=O)N1c1ccc(Cl)cn1 (stereo not given) | 1.69%
4 | Cc1ccc(S(=O)(=O)N2CCN(C(=O)c3cc(S(=O)(=O)N4CCOCC4)ccc3F)CC2)cc1 | -1.16%
5 | Cc1ccc(NC(=O)CC2S/C(=N/N=C3\CCCc4ccccc43)NC2=O)cc1 (stereo not given) | 25.5% (active)
6 | Cc1ccc(S(=O)(=O)N2CCN(CC(=O)N/N=C/c3ccc(Br)s3)CC2)cc1 | 0.82%
7 | COc1ccccc1S(=O)(=O)c1c(C)cc(C)[nH]c1=O | -0.69%
8 | CC(c1ccccn1)N(CCN(C)C)C(=S)Nc1ccccc1F (stereo not given) | 0%
9 | CCOC(=O)N1CCN(C(=O)CN(C2CCCCC2)S(C)(=O)=O)CC1 | -2.35%
10 | Cc1ccc(NC(=O)Cc2nc(COC(=O)C(C)NS(=O)(=O)c3ccc(C)cc3)cs2)cc1 (stereo not given) | -1.68%
11 | CC(=O)NCCC(=O)Nc1cc(S(=O)(=O)N2CCCCC2)ccc1Oc1cccc(C)c1 | 1.88%
12 | Cc1cc(N=Nc2ccc3ccccc3c2)ccc1O | 28.8% (active)
13 | Cc1ccc(-c2c3c(=O)n(C)c(=O)n(C)c3cn2-c2ccccc2O)cc1 | 22.9% (active)
14 | NS(=O)(=O)c1ccc(NC(=S)Nc2ccc(Br)c(Cl)c2)cc1 | 26.7% (active)
15 | CCOc1cc(/C=N/O)cc(Br)c1OC | 10.5% (active)
16 | CCCC(=O)Nc1ccc(C(=O)N/N=C/c2ccc[nH]2)cc1 | 0.18%
17 | CCOc1ccccc1Oc1cn[nH]c1-c1ccc(OC)cc1O | -4.92%
18 | COc1cccc(NC(=O)CN(C)C(=O)/C=C/c2cn(-c3ccccc3)nc2-c2cccs2)c1 | 10.7% (active)
19 | C=C(C)C1CC=C(C)/C(=N/NC(=O)CCCNc2cccc(C)c2)C1 (stereo not given) | -0.09%
20 | COc1ccc2nc(/N=C(\N)NC(=O)Nc3ccccc3)nc(C)c2c1 | 29.4% (active)
21 | CCCCCCC(O)(CCN1CCCCC1)c1ccccc1 (stereo not given) | -3.65%
22 | CCCCCc1nnc(NC(=O)c2ccc(=O)n(C)n2)s1 | -0.62%
23 | CCC(=O)N(C)C(c1ccccc1Cl)c1nnnn1-c1c(C)cccc1C (stereo not given) | 38.2% (active)

Row | SMILES | Tm shift relative to glycine control
24 | COc1ccc(CC(=O)NCc2nnc(SCC(=O)Nc3nccs3)n2C)cc1 | 0.45%
25 | CC(Sc1nc2cc(Cl)ccc2s1)C(=O)Nc1ccc2c(c1)OCO2 (stereo not given) | 17.5% (active)
26 | FC(F)(F)Oc1ccc(NC(=S)NCc2ccccc2)cc1 | 0.09%
27 | Fc1ccc(OCc2nn3c(Cn4nnc5ccccc54)nnc3s2)cc1 | 2.39%
28 | N#Cc1ccc(C2N=C(c3ccccc3)NO2)cc1 (stereo not given) | 0.19%
29 | O=C(NC(=O)c1cc(OCC(F)(F)F)ccc1OCC(F)(F)F)Nc1ccccc1 | -0.36%
30 | O=C(CSc1ccccc1)Nc1ccc(NC(=O)c2ccco2)cc1 | 11.8% (active)
31 | COc1ccc(Br)cc1/C=N/Nc1ccc(Cl)c(C(=O)O)c1 | -7.4%
32 | CC(=O)NC(=S)Nc1ccc(NC(=O)c2cccnc2)cc1 | 2.02%
33 | O=C1c2cccc3cccc(c23)C(=O)N1c1cccc(O)c1 | 3.66%
34 | O=C(CC1SC(N2CCOCC2)=NC1=O)Nc1ccccc1F (stereo not given) | -1.22%
35 | COc1ccccc1C(=O)OCC(=O)NCCNC(=O)COC(=O)c1ccccc1OC | -2.11%
36 | CCOC(=O)N/N=C/c1cn(Cc2ccccc2Cl)c2ccccc12 | -13.8%
37 | COc1cccc(NC(=O)CSc2nnc(-c3cccnc3)o2)c1 | -0.43%
38 | O=C(CCNC(=O)Cn1ccc2ccccc2c1=O)NCCC1=CCCCC1 | -1.72%
39 | CC(C)c1ccc(NC(=S)NC2CC3C=CC2C3)cc1 (stereo not given) | 0.48%
40 | CC12C(=O)N(n3cnnc3)C(=O)C1C1C=CC2C1 (stereo not given) | 0.47%
41 | CN(Cc1ccco1)S(=O)(=O)c1nnc(NC(=O)c2ccccc2)s1 | -1.03%
42 | COC(=O)c1ccc(NC(=O)c2ccco2)cc1 | 21.7% (active)
43 | CCOc1cc(CNn2c(C)nnc2SCC(=O)NC(C)(C)C)ccc1OCC(=O)NC(C)(C)C | -4.76%
44 | O=c1c2ccccc2nc2n1C(CSCc1cccc(C(F)(F)F)c1)CS2 (stereo not given) | 16.1% (active)
45 | Cc1c(CC(=O)N2CCN(C(=O)C3COc4ccccc4O3)CC2)c(=O)oc2c(O)c(O)ccc12 (stereo not given) | 1.85%
46 | O=C1NC(c2ccncc2)Nc2sc3c(c21)CCCC3 (stereo not given) | 0.51%

Row | SMILES | Tm shift relative to glycine control
47 | CCOc1ccc(NC(=O)c2ccc(CSc3nnnn3C)cc2)cc1 | 26.8% (active)
48 | Cc1csc2nc(O)c(C(=O)NCCN3CCOCC3)c(=O)n12 | 1.24%
49 | COc1ccc(NS(=O)(=O)c2ccc(C)c(C(=O)NNC(=O)c3csc(N4CCOCC4)n3)c2)cc1 | 0.91%
50 | O=C(CCn1nnc2ccccc21)OCC(=O)c1ccc([N+](=O)[O-])cc1 | -0.44%
51 | Cc1ccccc1NC(=S)NNC(=O)c1cccc(Br)c1 | -6.22%
52 | Cc1cc(C)c(C#N)c(SCS(=O)c2ccc(C(C)(C)C)cc2)n1 (stereo not given) | 1.37%
53 | Cc1csc(NC(=S)Nc2cccc(Cl)c2)n1 | 16.9% (active)
54 | COc1ccc(S(=O)(=O)NCC(c2ccco2)N2CCOCC2)cc1 (stereo not given) | 0.48%
55 | O=C(CC(c1ccccc1)c1ccccc1)NCC(O)c1ccc([N+](=O)[O-])cc1 (stereo not given) | -6.68%
56 | CCCCCNC(=O)c1cccnc1SCC(=O)Nc1ccccc1OC | 8.62%
57 | CCOC(=O)N1CCN(C(=O)C(=O)Nc2sc3c(c2C#N)CC(C)(C)OC3)CC1 | -1.52%
58 | O=C(O)C(c1ccccc1)N1C(=O)/C(=C\c2ccc(-c3cccc(Cl)c3)o2)SC1=S (stereo not given) | 27.7% (active)
59 | Cc1ccc2oc(=O)c3cnn(CC(=O)N4CCN(c5ccccn5)CC4)c3c2c1 | 0.6%
60 | Cc1cccc(C(=O)Nc2ccc(Oc3cnccn3)cc2)c1 | 1.77%
61 | CCN1CCN(c2nc(Nc3cccc(F)c3)nc(N)c2[N+](=O)[O-])CC1 | 0.95%
62 | OCC[C@H]1C[C@H](O)[C@@H](O)[C@]2(CCc3ccccc3O2)O1 | 1.78%
63 | COC(=O)CN1C(=S)N(c2ccccc2)C(=O)C1CC(=O)Nc1ccc(Cl)cc1 (stereo not given) | 28.7% (active)
64 | O=C(CCC(=O)N1CCN(S(=O)(=O)c2ccc(Cl)cc2)CC1)NCc1cccc(C(F)(F)F)c1 | -1.09%
65 | O=C(CSc1nc(O)c(Cc2ccccc2)c(=O)[nH]1)Nc1nc2c(s1)CCCC2 | 0.31%
66 | CN(C)CCCn1c(SCc2ccc(Cl)cc2)nnc1-c1ccncc1 | -5.52%
67 | Cc1cc(NC(=O)COc2ccc([N+](=O)[O-])cc2)no1 | 1.03%
68 | CN(C)C(=O)CCC(=O)N1CCCCC1C(=O)Nc1ccc(Oc2ccccc2F)cc1 (stereo not given) | -0.77%
69 | O=S(=O)(Nc1ccc2cn[nH]c2c1)c1ccccc1 | -1.96%

Row | SMILES | Tm shift relative to glycine control
70 | Cc1ccc(NC(=O)NC(=O)CSc2nnc(-c3ccc(OC(F)F)cc3)n2N)c(C)c1 | 47.6% (active)
71 | CCOCCCNC(=O)C(NC(=O)CNC(=O)c1ccccc1)c1ccc(C)cc1 (stereo not given) | -0.17%
72 | N#Cc1ccccc1NC(=O)c1cccc(COc2ccc(Cl)cc2Cl)c1 | 7.12%
73 | CCOc1ccc(NC(=O)CSc2nncn2C)cc1 | -0.09%
74 | CC12CCC(C(=O)N(NC(=O)c3ccccc3O)C1=O)C2(C)C (stereo not given) | 2.74%
75 | C[C@H](O)[C@@H]1C(=O)N2CCc3ccc(N4CCOCC4)cc3[C@@H]2C[C@@H]1N(C)C(=O)C(C)(C)C | -1.15%
76 | COc1ccc(C(=O)NNS(=O)(=O)c2ccc(C)cc2)cc1 | 9.89%
77 | Cc1ccc(S(=O)(=O)N2CCN=C2SCc2c(F)cccc2Cl)cc1 | 0.68%
78 | Cc1ccc(/C=N/NC(=O)CN2CCN(Cc3ccccc3)CC2)s1 | -1.47%
79 | Nc1nnn(CC(=O)N/N=C/c2ccccc2)n1 | -2.09%
80 | CCOC(=O)C1CCN(C(=O)CN2C(=O)NC(C)(c3ccc4cc(OC)ccc4c3)C2=O)CC1 (stereo not given) | 0.17%
81 | CC(=O)n1c(C=Nc2ccccc2)c(O)c2ccccc21 | 0.18%
82 | CC(=O)Nc1ccc(C(=O)/C=C/c2ccc[nH]2)cc1 | 19.4% (active)
83 | C=CCN1C(=O)C(O)(CC(=O)c2ccc(Cl)cc2)c2ccccc21 (stereo not given) | -2.1%
84 | Cc1ccc(S(=O)(=O)NCCc2nnc3ccc(SCc4cccnc4)nn23)cc1 | -2.44%
85 | CSc1ccccc1NC(=O)CN(C)CC(=O)Nc1ccc(Cl)cc1[N+](=O)[O-] | 2.47%
86 | O=C(NN=Cc1ccc([N+](=O)[O-])cc1)C1CC1 | -0.92%
87 | Cc1ccc(N2CC(C(=O)NCCS(=O)(=O)N3CCN(c4ccccc4)CC3)CC2=O)cc1 (stereo not given) | 0.09%
88 | Cc1cccc(OCc2ccc(C(=O)Nc3ccc(F)cc3)cc2)c1 | 13.3% (active)
89 | COC1=CCC2([N+](=O)[O-])CN(CC(=O)O)CC1([N+](=O)[O-])C2 (stereo not given) | -3.94%
90 | O=C(c1ccccc1)C(Cn1cncn1)C(Sc1ccccc1)c1ccccc1 (stereo not given) | 0.35%
